Experimental data from PubChem BioAssay (NCATS).
Results filed as inconclusive are left out. Calls of active or inactive are those of the source. The call rests on the fitted dose curve; in most records, active means well fitted curve in the direction sought with a large enough effect; inconclusive means small, poorly fitted or top-dose-only effect, or another doubt; inactive means no such curve, though single readings can be large; an effect the other way counts as inactive or inconclusive.

Legend:
[1] = target: Calcium and integrin-binding protein 1 (Homo sapiens) (UniProt Q99828); experiment: Primary qHTS for Identification of Calcium Integrin Binding Protein 1 (CIB1) Competitor (AID 1508620);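 further: GST tagged CIB1 binding a fluorescein labelled alphaIIb integrin peptide tracer; top concentration of the series differs between compounds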
Sequence of Calcium and integrin-binding protein 1 (Homo sapiens) (Q99828 whole entry, looked up): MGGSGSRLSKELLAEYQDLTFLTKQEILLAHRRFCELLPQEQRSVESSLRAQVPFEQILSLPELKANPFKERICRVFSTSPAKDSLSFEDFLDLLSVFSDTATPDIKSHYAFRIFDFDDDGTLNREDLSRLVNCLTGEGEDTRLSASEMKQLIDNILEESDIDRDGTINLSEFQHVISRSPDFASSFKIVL
Outline: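 Fluorescence polarization competition: CIB1-GST (1 uM final) preincubated with compound 15 min at room temperature, then FITC-labeled alphaIIb peptide (100 nM final) added for another 15 min. Polarization read at Ex 480/Em 540.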

[2] = Primary qHTS for inhibitors of nuclear receptor binding SET domain protein 2 (NSD2) in an isogenic RCH-ACV NSD2 p.E1099K mutant (9B) (AID 1645876); further: nearly all actives have a fitted effect of over 70% in size
[3] = Primary qHTS for inhibitors of nuclear receptor binding SET domain protein 2 (NSD2) in an RCH-ACV wild type WT cells (2C) (AID 1645877); further: nearly all actives have a fitted effect of over 70% in size
On the % scale 0 is the no-effect control and ±100 the full control effect.

CC(C)=C1C[C@@]2(C)C(=CC1=O)CC[C@@H](O)[C@@H]2C
inactive: Potency [1] | Potency [2] | Potency [3]

O=C1NC(=O)/C(=C/c2cccc(C(F)(F)F)c2)S1
inactive: Potency [1] | Potency [2] | Potency [3]

CC1(O)CCC2C(C3C1CCC3(C)O)C2(C)C (stereo not given)
inactive: Potency [1] | Potency [2] | Potency [3]

C#CCCCn1cc(-c2cccc3c2N[C@@H](C)CC(=O)N3)cn1
inactive: Potency [1] | Potency [2] | Potency [3]

CC1(C)CC[C@]2(C(=O)O[C@@H]3O[C@H](CO)[C@@H](O)[C@H](O)[C@H]3O)CC[C@]3(C)C(=CCC4[C@@]5(C)CC[C@H](O[C@H]6O[C@H](CO)[C@@H](O)[C@H](O[C@@H]7O[C@H](CO)[C@@H](O)[C@H](O)[C@H]7O)[C@H]6O)C(C)(C)C5CC[C@]43C)[C@@H]2C1 (stereo not given in full)
inactive: Potency [1] | activity change, negative = viability loss [2] 3.49% [at 9.23 µM] | activity change, negative = cell killing [3] 2.79% [at 9.23 µM]

C=Cc1ccc(O[C@@H]2O[C@H](CO[C@@H]3O[C@@H](C)[C@H](O)[C@@H](O)[C@H]3O)[C@@H](O)[C@H](O)[C@H]2O)cc1
inactive: Potency [1] | Potency [2] | Potency [3]

CC1(C)CC[C@]2(C(=O)O[C@@H]3O[C@H](CO)[C@@H](O)[C@H](O)[C@H]3O)CC[C@]3(C)C(=CCC4[C@@]5(C)C[C@@H](O)[C@H](O)[C@@](C)(CO)C5[C@H](O)C[C@]43C)C2C1 (stereo not given in full)
inactive: Potency [1] | Potency [2] | Potency [3]

C=C[C@@](C)(CCC=C(C)C)O[C@@H]1O[C@H](CO[C@@H]2OC[C@H](O)[C@H](O)[C@H]2O)[C@@H](O)[C@H](O)[C@H]1O
inactive: Potency [1] | Potency [2] | Potency [3]

NC1(c2ccc(NC(=O)c3ccnc(-c4cc(C(=O)O)ccn4)c3)cc2)CC1
inactive: Potency [1] | Potency [2] | Potency [3]

COc1cc(C(C)=O)ccc1O[C@@H]1O[C@H](CO)[C@@H](O)[C@H](O)[C@H]1O
inactive: Potency [1] | Potency [2] | Potency [3]

COc1cc(/C=C/C(=O)O)ccc1O[C@@H]1O[C@H](CO)[C@@H](O)[C@H](O)[C@H]1O[C@@H]1OC[C@](O)(CO)[C@H]1O
inactive: Potency [1] | Potency [2] | Potency [3]

CC(=O)OCC1=C[C@@H]2OC(=O)C3=CO[C@@H](O[C@@H]4O[C@H](CO)[C@@H](O)[C@H](O)[C@H]4O)[C@H]1[C@@H]32
inactive: Potency [1] | Potency [2] | Potency [3]

COCC1OC(n2cnc3c(=O)[nH]cnc32)C(O)C1O (stereo not given)
inactive: Potency [1] | Potency [2] | Potency [3]

C[C@@H]1[C@H]2[C@H](O[C@@H]3O[C@H](CO)[C@@H](O)[C@H](O)[C@H]3O)OC=C(C(=O)O)[C@H]2C[C@@H]1OC(=O)/C=C/c1ccc(O)cc1
inactive: Potency [1] | Potency [2] | Potency [3]

CC(C/C=C/C(C)(C)O)C1CCC(C)(O)C(O)C1 (stereo not given)
inactive: Potency [1] | Potency [2] | Potency [3]

COC(=O)[C@]1(C)CCC[C@@]2(C)[C@@H]3CC[C@@H]4C[C@@]3(CC[C@@H]21)C[C@H]4C(=O)O
inactive: Potency [1] | Potency [2] | Potency [3]

CCCC/C=C\CCCCCc1cc(=O)c2ccccc2n1C
inactive: Potency [1] | Potency [2] | Potency [3]

C=CC1(C)C=C2CC[C@H]3[C@@](C)(C(=O)O)CCC[C@]3(C)C2CC1 (stereo not given in full)
inactive: Potency [1] | Potency [2] | Potency [3]

COc1c2c(c(C)c3c1C(=O)OC3)OC1(C)CC(O)C34OC(O)(CCC3(C)C1C2)OC4(C)C (stereo not given)
inactive: Potency [1] | Potency [2] | Potency [3]

CC1CC(=O)[C@]2(O)C(C(=O)OCCc3ccc(O)cc3)=CO[C@@H](O[C@@H]3O[C@H](CO)[C@@H](O)[C@H](O)[C@H]3O)[C@H]12 (stereo not given in full)
inactive: Potency [1] | Potency [2] | Potency [3]

CC1=C2C[C@@]3(C)[C@@H](CCC[C@@H]3C)C[C@@]2(O)OC1=O
inactive: Potency [1] | Potency [2] | Potency [3]

C/C(=C\CCC(C)C1CC(O)C2(C)C3CCC4C(C)(C)C(OC5OCC(O)C(O)C5O)CCC45CC35CC(O)C12C)C(=O)O (stereo not given)
inactive: Potency [1] | Potency [2] | Potency [3]

O=C(O)Cc1cn([C@@H]2OC[C@@H](O[C@@H]3O[C@H](CO)[C@@H](O)[C@H](O)[C@H]3O)[C@H](O)[C@H]2O[C@@H]2O[C@H](CO)[C@@H](O)[C@H](O)[C@H]2O)c2ccccc12
inactive: Potency [1] | Potency [2] | Potency [3]

COc1ccc(C2(O)c3ccccc3NC(=O)C2OC)cc1 (stereo not given)
inactive: Potency [1] | Potency [2] | Potency [3]

O=C(O[C@@H]1O[C@H](CO)[C@@H](O)[C@H](O)[C@H]1O)c1ccccc1
inactive: Potency [1] | Potency [2] | Potency [3]
